Results published in PubChem BioAssay AID602257 (NMMLSC, 2012).
Results with a measured potency or affinity are listed apart. Activity calls are given as the source filed them. The rule behind the calls is not given here.

test: yeast V-ATPase proton pumping modulator potency, dose response, S. cerevisiae, pHLuorin, powder set 1 (AID 602257); conditions: vacuolar pH, pHLuorin fluorescence; series mostly up to 100 µM

outcome, inactive:
CC(C)(C)C(=O)N1CCN(c2nc3ccc(F)cc3s2)CC1
O=C(c1ccc([N+](=O)[O-])o1)N1CCN(c2ccccn2)CC1
O=C(c1cccs1)N1CCN(c2nc3ccc(F)cc3s2)CC1
CS(=O)(=O)c1ccc2nc(N3CCN(C(=O)c4ccc([N+](=O)[O-])o4)CC3)sc2c1
Cc1cc(C(=O)N2CCN(c3nc4ccc(F)cc4s3)CC2)on1
O=C(c1ccc([N+](=O)[O-])o1)N1CCN(c2nc3ccc(F)cc3s2)CC1
COc1ccc2nc(N3CCN(C(=O)c4ccc([N+](=O)[O-])o4)CC3)sc2c1
O=C(c1cnccn1)N1CCN(c2nc3ccc(F)cc3s2)CC1
CS(=O)(=O)c1cccc2sc(N3CCN(C(=O)c4ccc([N+](=O)[O-])o4)CC3)nc12
Cc1cc(C(=O)N2CCN(c3nc4ccc(F)cc4s3)CC2)nn1C
O=C(c1nc2ccccc2s1)N1CCN(c2nc3ccc(F)cc3s2)CC1
O=C(c1ccno1)N1CCN(c2nc3ccc(F)cc3s2)CC1
O=C(c1ccco1)N1CCN(c2nc3ccc(F)cc3s2)CC1
O=C(c1ccc(Cl)s1)N1CCN(c2nc3ccc(F)cc3s2)CC1
O=C(C1CCCCC1)N1CCN(c2nc3ccc(F)cc3s2)CC1
Cc1cc(C(=O)N2CCN(c3nc4ccc(F)cc4s3)CC2)no1
O=C(C1CC1)N1CCN(c2nc3ccc(F)cc3s2)CC1
O=C(c1ccc(Br)s1)N1CCN(c2nc3ccc(F)cc3s2)CC1
O=C(c1ccc([N+](=O)[O-])o1)N1CCN(c2nccs2)CC1
Cc1cc(C(=O)N2CCN(c3nc4ccc(F)cc4s3)CC2)n(C)n1
